Data published in publication PMC9911399, “Two distinct binding modes provide the RNA-binding protein RbFox with extraordinary sequence specificity”.
Numbering of substitutions follows the chain as printed; changes in the protein carry UniProt numbers. Over roughly 16,000 sequences, “ka relative to ugcaugu” has its median near 0.096; the highest 2% begin near 0.35. The full list was thinned out, with the highest values kept by preference.

T1: RBFOX1 RRM RbFoxmut (Fox-RRM*) (Homo sapiens, UniProt Q9NWB1 109-208, R118D;E147R;N151S;E152T)
T1 sequence: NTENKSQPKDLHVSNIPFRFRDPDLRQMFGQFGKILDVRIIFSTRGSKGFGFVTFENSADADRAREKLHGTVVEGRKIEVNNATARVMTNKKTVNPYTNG

B1: AAGUUAU (DNA:RNA)
RNA: GGGAGACCGGAAUUCAGAUUGUCCAAGUUAUUUAAAUCCCGUCGUAGCCACCA
DNA 1: CAATCTGAATTCCGGTCTCCC
DNA 2: TGGTGGCTACGACGGGATT
B2: GUUUCAU (DNA:RNA)
RNA: B1 RNA with A25G, A26U, G27U, U29C
DNA 1: CAATCTGAATTCCGGTCTCCC
DNA 2: TGGTGGCTACGACGGGATT
B3: UAGCAGU (DNA:RNA)
RNA: B1 RNA with A25U, U28C, U29A, A30G
DNA 1: CAATCTGAATTCCGGTCTCCC
DNA 2: TGGTGGCTACGACGGGATT
B4: CGUACCU (DNA:RNA)
RNA: B1 RNA with A25C, A26G, G27U, U28A, U29C, A30C
DNA 1: CAATCTGAATTCCGGTCTCCC
DNA 2: TGGTGGCTACGACGGGATT
B5: AGCAUGU (DNA:RNA)
RNA: B1 RNA with A26G, G27C, U28A, A30G
DNA 1: CAATCTGAATTCCGGTCTCCC
DNA 2: TGGTGGCTACGACGGGATT
B6: UAGCAUC (DNA:RNA)
RNA: B1 RNA with A25U, U28C, U29A, A30U, U31C
DNA 1: CAATCTGAATTCCGGTCTCCC
DNA 2: TGGTGGCTACGACGGGATT
B7: AGCCAUG (DNA:RNA)
RNA: B1 RNA with A26G, G27C, U28C, U29A, A30U, U31G
DNA 1: CAATCTGAATTCCGGTCTCCC
DNA 2: TGGTGGCTACGACGGGATT
B8: AGAUGGU (DNA:RNA)
RNA: B1 RNA with A26G, G27A, U29G, A30G
DNA 1: CAATCTGAATTCCGGTCTCCC
DNA 2: TGGTGGCTACGACGGGATT
B9: UAGCAUA (DNA:RNA)
RNA: B1 RNA with A25U, U28C, U29A, A30U, U31A
DNA 1: CAATCTGAATTCCGGTCTCCC
DNA 2: TGGTGGCTACGACGGGATT
B10: AGCAUUG (DNA:RNA)
RNA: B1 RNA with A26G, G27C, U28A, A30U, U31G
DNA 1: CAATCTGAATTCCGGTCTCCC
DNA 2: TGGTGGCTACGACGGGATT
B11: AUGGUUG (DNA:RNA)
RNA: B1 RNA with A26U, U28G, A30U, U31G
DNA 1: CAATCTGAATTCCGGTCTCCC
DNA 2: TGGTGGCTACGACGGGATT
B12: AUGUUGG (DNA:RNA)
RNA: B1 RNA with A26U, A30G, U31G
DNA 1: CAATCTGAATTCCGGTCTCCC
DNA 2: TGGTGGCTACGACGGGATT
B13: UAGCAUG (DNA:RNA)
RNA: B1 RNA with A25U, U28C, U29A, A30U, U31G
DNA 1: CAATCTGAATTCCGGTCTCCC
DNA 2: TGGTGGCTACGACGGGATT
B14: ACCAUGG (DNA:RNA)
RNA: B1 RNA with A26C, G27C, U28A, A30G, U31G
DNA 1: CAATCTGAATTCCGGTCTCCC
DNA 2: TGGTGGCTACGACGGGATT
B15: AGCAUGG (DNA:RNA)
RNA: B1 RNA with A26G, G27C, U28A, A30G, U31G
DNA 1: CAATCTGAATTCCGGTCTCCC
DNA 2: TGGTGGCTACGACGGGATT
B16: AGCAUAU (DNA:RNA)
RNA: B1 RNA with A26G, G27C, U28A
DNA 1: CAATCTGAATTCCGGTCTCCC
DNA 2: TGGTGGCTACGACGGGATT
B17: AUUCCUA (DNA:RNA)
RNA: B1 RNA with A26U, G27U, U28C, U29C, A30U, U31A
DNA 1: CAATCTGAATTCCGGTCTCCC
DNA 2: TGGTGGCTACGACGGGATT
B18: ACGGGGG (DNA:RNA)
RNA: B1 RNA with A26C, U28G, U29G, A30G, U31G
DNA 1: CAATCTGAATTCCGGTCTCCC
DNA 2: TGGTGGCTACGACGGGATT
B19: UCCUCGU (DNA:RNA)
RNA: B1 RNA with A25U, A26C, G27C, U29C, A30G
DNA 1: CAATCTGAATTCCGGTCTCCC
DNA 2: TGGTGGCTACGACGGGATT
B20: GUACUCA (DNA:RNA)
RNA: B1 RNA with A25G, A26U, G27A, U28C, A30C, U31A
DNA 1: CAATCTGAATTCCGGTCTCCC
DNA 2: TGGTGGCTACGACGGGATT
B21: CACUACA (DNA:RNA)
RNA: B1 RNA with A25C, G27C, U29A, A30C, U31A
DNA 1: CAATCTGAATTCCGGTCTCCC
DNA 2: TGGTGGCTACGACGGGATT
B22: UUAGGGA (DNA:RNA)
RNA: GGGAGACCGGAAUUCAGAUUGUCCUUAGGGAUUAAAUCCCGUCGUAGCCACCA
DNA 1: CAATCTGAATTCCGGTCTCCC
DNA 2: TGGTGGCTACGACGGGATT
B23: AGCCGCU (DNA:RNA)
RNA: B1 RNA with A26G, G27C, U28C, U29G, A30C
DNA 1: CAATCTGAATTCCGGTCTCCC
DNA 2: TGGTGGCTACGACGGGATT
B24: GCUCAAC (DNA:RNA)
RNA: B1 RNA with A25G, A26C, G27U, U28C, U29A, U31C
DNA 1: CAATCTGAATTCCGGTCTCCC
DNA 2: TGGTGGCTACGACGGGATT
B25: UCGCGAA (DNA:RNA)
RNA: B22 RNA with U26C, A27G, G28C, G30A
DNA 1: CAATCTGAATTCCGGTCTCCC
DNA 2: TGGTGGCTACGACGGGATT
B26: UGACUUG (DNA:RNA)
RNA: B22 RNA with U26G, G28C, G29U, G30U, A31G
DNA 1: CAATCTGAATTCCGGTCTCCC
DNA 2: TGGTGGCTACGACGGGATT
B27: AUCCGCU (DNA:RNA)
RNA: B1 RNA with A26U, G27C, U28C, U29G, A30C
DNA 1: CAATCTGAATTCCGGTCTCCC
DNA 2: TGGTGGCTACGACGGGATT
B28: AAGCAUA (DNA:RNA)
RNA: B1 RNA with U28C, U29A, A30U, U31A
DNA 1: CAATCTGAATTCCGGTCTCCC
DNA 2: TGGTGGCTACGACGGGATT
B29: AAGCAUC (DNA:RNA)
RNA: B1 RNA with U28C, U29A, A30U, U31C
DNA 1: CAATCTGAATTCCGGTCTCCC
DNA 2: TGGTGGCTACGACGGGATT
B30: AAGCAUG (DNA:RNA)
RNA: B1 RNA with U28C, U29A, A30U, U31G
DNA 1: CAATCTGAATTCCGGTCTCCC
DNA 2: TGGTGGCTACGACGGGATT
B31: CGAUGCA (DNA:RNA)
RNA: B22 RNA with U25C, U26G, G28U, G30C
DNA 1: CAATCTGAATTCCGGTCTCCC
DNA 2: TGGTGGCTACGACGGGATT
B32: GAAUGCA (DNA:RNA)
RNA: B22 RNA with U25G, U26A, G28U, G30C
DNA 1: CAATCTGAATTCCGGTCTCCC
DNA 2: TGGTGGCTACGACGGGATT
B33: ACAUGCG (DNA:RNA)
RNA: B1 RNA with A26C, G27A, U29G, A30C, U31G
DNA 1: CAATCTGAATTCCGGTCTCCC
DNA 2: TGGTGGCTACGACGGGATT
B34: CCAUGCC (DNA:RNA)
RNA: B22 RNA with U25C, U26C, G28U, G30C, A31C
DNA 1: CAATCTGAATTCCGGTCTCCC
DNA 2: TGGTGGCTACGACGGGATT
B35: GAUUGCA (DNA:RNA)
RNA: B1 RNA with A25G, G27U, U29G, A30C, U31A
DNA 1: CAATCTGAATTCCGGTCTCCC
DNA 2: TGGTGGCTACGACGGGATT
B36: GCAUCCC (DNA:RNA)
RNA: B1 RNA with A25G, A26C, G27A, U29C, A30C, U31C
DNA 1: CAATCTGAATTCCGGTCTCCC
DNA 2: TGGTGGCTACGACGGGATT
B37: GUCCGCA (DNA:RNA)
RNA: B22 RNA with U25G, A27C, G28C, G30C
DNA 1: CAATCTGAATTCCGGTCTCCC
DNA 2: TGGTGGCTACGACGGGATT
B38: GCAUGCA (DNA:RNA)
RNA: B22 RNA with U25G, U26C, G28U, G30C
DNA 1: CAATCTGAATTCCGGTCTCCC
DNA 2: TGGTGGCTACGACGGGATT
B39: GCAUGCG (DNA:RNA)
RNA: B22 RNA with U25G, U26C, G28U, G30C, A31G
DNA 1: CAATCTGAATTCCGGTCTCCC
DNA 2: TGGTGGCTACGACGGGATT
B40: GCAUGCC (DNA:RNA)
RNA: B22 RNA with U25G, U26C, G28U, G30C, A31C
DNA 1: CAATCTGAATTCCGGTCTCCC
DNA 2: TGGTGGCTACGACGGGATT
B41: GCCUGCC (DNA:RNA)
RNA: B1 RNA with A25G, A26C, G27C, U29G, A30C, U31C
DNA 1: CAATCTGAATTCCGGTCTCCC
DNA 2: TGGTGGCTACGACGGGATT
B42: GCAUUAA (DNA:RNA)
RNA: B1 RNA with A25G, A26C, G27A, U31A
DNA 1: CAATCTGAATTCCGGTCTCCC
DNA 2: TGGTGGCTACGACGGGATT

Target: T1, RBFOX1 RRM RbFoxmut (Fox-RRM*)
Assay: EMSA; HiTS-Eq, 1 nM pool, 10 min; buffer printed only for the single-RNA assays: 10 mM Tris pH 7.5, 150 mM NaCl, 3.4 mM EDTA, 0.001% NP-40, 30 C
Settings: tags: His6 N-terminal (pET28a); label: 5' 32P
How it was run: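 Purified wild-type or mutant RbFox RRM at increasing concentrations was equilibrated with 1 nM of 5′-radiolabelled RNA carrying 7 randomized nucleotides for 10 min in 50 µL. Unbound RNA was separated by 8% native PAGE and sequenced. Relative association constants came from read-count changes of each RNA species compared with the control reaction, normalised to the cognate motif.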

Binder | binding signal
B1 | 0.118 KA relative to UGCAUGU
B2 | 0.132 KA relative to UGCAUGU
B3 | 0.0735 KA relative to UGCAUGU
B4 | 0.099 KA relative to UGCAUGU
B5 | 0.713 KA relative to UGCAUGU
B6 | 0.266 KA relative to UGCAUGU
B7 | 0.163 KA relative to UGCAUGU
B8 | 0.117 KA relative to UGCAUGU
B9 | 0.0997 KA relative to UGCAUGU
B10 | 0.2 KA relative to UGCAUGU
B11 | 0.48 KA relative to UGCAUGU
B12 | 0.123 KA relative to UGCAUGU
B13 | 0.819 KA relative to UGCAUGU
B14 | 0.0839 KA relative to UGCAUGU
B15 | 0.538 KA relative to UGCAUGU
B16 | 0.133 KA relative to UGCAUGU
B17 | 0.098 KA relative to UGCAUGU
B18 | 0.118 KA relative to UGCAUGU
B19 | 0.124 KA relative to UGCAUGU
B20 | 0.095 KA relative to UGCAUGU
B21 | 0.13 KA relative to UGCAUGU

Binder | binding signal
B22 | 0.0529 KA relative to UGCAUGU
B23 | 0.0799 KA relative to UGCAUGU
B24 | 0.0746 KA relative to UGCAUGU
B25 | 0.105 KA relative to UGCAUGU
B26 | 0.272 KA relative to UGCAUGU
B27 | 0.121 KA relative to UGCAUGU
B28 | 0.0958 KA relative to UGCAUGU
B29 | 0.196 KA relative to UGCAUGU
B30 | 0.715 KA relative to UGCAUGU
B31 | 0.158 KA relative to UGCAUGU
B32 | 1.03 KA relative to UGCAUGU
B33 | 0.139 KA relative to UGCAUGU
B34 | 0.19 KA relative to UGCAUGU
B35 | 0.171 KA relative to UGCAUGU
B36 | 0.142 KA relative to UGCAUGU
B37 | 0.107 KA relative to UGCAUGU
B38 | 0.828 KA relative to UGCAUGU
B39 | 0.872 KA relative to UGCAUGU
B40 | 0.651 KA relative to UGCAUGU
B41 | 0.176 KA relative to UGCAUGU
B42 | 0.141 KA relative to UGCAUGU
